Experimental data: PubChem BioAssay (NCATS)
Inconclusive results are not listed. Active and inactive are the calls of the source. Calls come from the whole dose curve; as a rule, active = well fitted cell-killing curve with a large enough effect; inconclusive = small, poorly fitted or top-dose-only effect, or effect the other way; inactive = no such curve, though single readings can be large or run the other way.

assay: Quantitative High-Throughput drug screen in 47 multiple myeloma cell lines against the NCATS MIPE library collection: MM1S_ATCC cell viability assay (AID 1918980); conditions: MM1S myeloma viability, CellTiter-Glo ATP luminescence, 48 h; series mostly up to 45.8 µM; note: nearly all actives have a fitted effect of over 45% in size
Excerpt: PI: Beverly A. Mock Ph.D.
Laboratory of Cancer Biology and Genetics,
Center for Cancer Research, National Cancer Institute,
National Institute of Health, Bethesda, Maryland
Drug resistance and disease progression are common in multiple myeloma (MM) patients, underscoring the need for new therapeutic combinations. […] We hypothesized that effective combinations would reduce MYC expression and enhance p16 activity. […] These preclinical data identify potentially useful drug combinations for evaluation in drug-resistant MM and reveal potential mechanisms of combined drug sensitivity.
Described herein is the primary MIPE qHTS used to cherrypick compounds. Validated compounds were then further tested for potential synergistic activiy.
[1] Peat TJ, Gaikwad SM, Dubois W, Gyabaah-Kessie N, Zhang S, Gorjifard S, Phyo Z, Andres M, Hughitt VK, Simpson RM, Miller MA, Girvin AT, Taylor A, Williams D, D'Antonio N, Zhang Y, Rajagopalan A, Flietner E, Wilson K, Zhang X, Shinn P, Klumpp-Thomas C, McKnight C, Itkin Z, Chen L, Kazandijian D, Zhang J, Michalowski AM, Simmons JK, Keats J, Thomas CJ, Mock BA. Drug combinations identified by high-throughput screening promote cell cycle transition and upregulate Smad pathways in myeloma. Cancer Lett. 2023 Aug 1;568:216284. doi: 10.1016/j.canlet.2023.216284. Epub 2023 Jun 24. PMID: 37356470; PMCID: PMC10408729.
SEQUENCE No. (e.g., 1, 2, 3, etc.); […] (e.g., Cells, Incubation, Reagent, etc.); VALUE and DESCRIPTION.
1; Cells; 5 uL; white, solid bottom 1536-well Greiner assay plate.
2; Compounds; 23 nL; Kalypsis pin tool (Wako USA) equipped with a 1536-well pin head to transfer to the assay plates.
3; Incubation; 48 hours; 37C incubation.
4; Reagent;5uL; CellTiter Glo (Promega).
5; Detector; 425V; Luminescence; Viewlux PerkinElmer.
NOTES (numbers refer to Sequence numbers above)
1. The cell-based screening methods employed in this study were like those previously published. Briefly, the corresponding myeloma cell lines were screened in 1,536-well plates with 500 cells, 5-uL per well for inhibition of cell viability (assessed by measuring ATP levels with CellTiterGlo).
2. NCATS MIPE 4.0 library of approved and investigational drugs were added using the Kalypsis pin tool. Wells treated with DMSO only for 100% viability and media only for 0% viability were used as controls.
3. The assay plates were covered and incubated for 48 hours in a 37C, 5% CO2 incubator with controlled humidity.
4. After 48 hours, CellTilter-GloTM luminescent substrate mix (Promega) reagent was added to the assay plate and plates we incubated for 5 min at room temperature.
5. Signal was measured as median relative luminescence units on a ViewLux (PerkinElmer) multiplate reader.
[1] Heske CM, Davis MI, Baumgart JT, Wilson K, Gormally MV, Chen L, Zhang X, Ceribelli M, Duveau DY, Guha R, Ferrer M, Arnaldez FI, Ji J, Tran HL, Zhang Y, Mendoza A, Helman LJ, Thomas CJ. Matrix Screen Identifies Synergistic Combination of PARP Inhibitors and Nicotinamide Phosphoribosyltransferase (NAMPT) Inhibitors in Ewing Sarcoma. Clin Cancer Res. 2017 Dec 1;23(23):7301-7311. doi: 10.1158/1078-0432.CCR-17-1121. Epub 2017 Sep 12. PMID: 28899971; PMCID: PMC6636827.
Potency is the fitted concentration of half-maximal effect.

SMILES	Potency
CN(C)CCCN1c2ccccc2CCc2ccc(Cl)cc21	0.743 µM (active)
CC(C(=O)O)c1cccc(C(=O)c2ccccc2)c1 (stereo not given)	2.96 µM (active)
Cn1c(=O)c2c(ncn2C)n(C)c1=O	inactive
COc1cc2nc(N(C)CCCNC(=O)C3CCCO3)nc(N)c2cc1OC (stereo not given)	inactive
Cn1c(=O)c2[nH]cnc2n(C)c1=O	23.5 µM (active)
CC(C)NCC(O)c1ccc(O)c(O)c1 (stereo not given)	0.166 µM (active)
CN1CCC(=C2c3ccccc3CC(=O)c3sccc32)CC1	16.6 µM (active)
CC12CC3CC(C)(C1)CC(N)(C3)C2	18.7 µM (active)
Nc1c2c(nc3ccccc13)CCCC2	11.8 µM (active)
CN(Cc1cnc2nc(N)nc(N)c2n1)c1ccc(C(=O)N[C@@H](CCC(=O)O)C(=O)O)cc1	0.0187 µM (active)
CN(C)CCOC(c1ccccc1)c1ccccc1	10.5 µM (active)
O=c1c(O)c(-c2ccc(O)c(O)c2)oc2cc(O)cc(O)c12	26.4 µM (active)
CN1CCN(CCCN2c3ccccc3Sc3ccc(Cl)cc32)CC1	9.35 µM (active)
COc1nc(C)nc(Cl)c1NC1=NCCN1	26.4 µM (active)
O=C(Nc1ccc([N+](=O)[O-])cc1Cl)c1cc(Cl)ccc1O	1.18 µM (active)
OCCN1CCN(CCCN2c3ccccc3Sc3ccc(C(F)(F)F)cc32)CC1	2.96 µM (active)
O=C1c2c(O)ccc(O)c2C(=O)c2c(NCCNCCO)ccc(NCCNCCO)c21	0.0469 µM (active)
CC(CCc1ccc(O)cc1)NCCc1ccc(O)c(O)c1 (stereo not given)	10.5 µM (active)
NCCCCCC(=O)O	16.6 µM (active)
CC1(CN2CCC(n3c(=O)[nH]c4ccccc43)CC2)OCc2ccccc2-n2cccc21 (stereo not given)	7.43 µM (active)

SMILES	Potency
CCOC(=O)Nc1ccc(NCc2ccc(F)cc2)nc1N	23.5 µM (active)
CCC1(c2ccccc2)C(=O)NCNC1=O	1.05 µM (active)
COc1cc2nc(N3CCN(C(=O)c4ccco4)CC3)nc(N)c2cc1OC	20.9 µM (active)
COC(=O)Nc1nc2ccc(C(=O)c3cccs3)cc2[nH]1	0.0743 µM (active)
CCCCc1oc2ccccc2c1C(=O)c1cc(I)c(OCCN(CC)CC)c(I)c1	2.35 µM (active)
Cc1ccccc1N1C(=O)c2cc(S(N)(=O)=O)c(Cl)cc2NC1C (stereo not given)	inactive
CC(C)C(=O)Nc1ccc([N+](=O)[O-])c(C(F)(F)F)c1	1.66 µM (active)
NC(=O)OCC(COC(N)=O)c1ccccc1	5.9 µM (active)
Cc1ccc(-c2cc(C(F)(F)F)nn2-c2ccc(S(N)(=O)=O)cc2)cc1	20.9 µM (active)
NC12CC3CC(CC(C3)C1)C2	1.18 µM (active)
COc1ccc2c(c1)c(CC(=O)O)c(C)n2C(=O)c1ccc(Cl)cc1	18.7 µM (active)
Cc1cn([C@H]2C[C@H](N=[N+]=[N-])[C@@H](CO)O2)c(=O)[nH]c1=O	3.32 µM (active)
CNCCCC12CCC(c3ccccc31)c1ccccc12	16.6 µM (active)
CC[N+](CC)(CC)CCOc1cccc(OCC[N+](CC)(CC)CC)c1OCC[N+](CC)(CC)CC	inactive
CC(C)Cc1ccc(C(C)C(=O)O)cc1 (stereo not given)	inactive
Cn1cnc2c1c(=O)[nH]c(=O)n2C	29.6 µM (active)
Nc1nnc(-c2cccc(Cl)c2Cl)c(N)n1	11.8 µM (active)
CCc1cccc2c3c([nH]c12)C(CC)(CC(=O)O)OCC3 (stereo not given)	inactive
C[C@@H]1CC(=O)NN=C1c1ccc(NN=C(C#N)C#N)cc1	23.5 µM (active)
CN1CCC(=C2c3ccccc3C=Cc3ccccc32)CC1	14.8 µM (active)
